Test results reported in the supplement of paper PMC9135407.
Several values for one entry are separate records, joined by “and”; a condition that tells them apart may be missing. Equal values may be shown once. Where a name gives a salt, the structure may show the parent alone. Screen size: about 5,800 compounds; about 620 (11%) showed activity. The list comes from a sample in which actives are over-represented; it also holds similar structures and randomly drawn compounds. Unmarked numbers belong to inactive results.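 Rule for the calls: active = score above a cut-off or among the top three wells of a plate; in these data no inactive exceeds 0.85.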

Tested on: primary human hepatic stellate cells (donor 1)
Experiment: scaled lipid accumulation score (0 = DMSO-like, 1 = nortriptyline-like); higher = stronger HSC inactivation (lipid re-accumulation), active = hit call of the paper
Conditions: 48 h
[1] = library stock concentration: 10 mM
[2] = library stock concentration: 1 mM
[3] = library stock concentration: 3.33 mM
[4] = library stock concentration: 80 uM
[5] = library stock concentration: 400 uM
[6] = library stock concentration: 2 mM
[7] = library stock concentration: 5.3 mM

COC(=O)C(N)Cc1ccc(Cl)cc1 (racemic) [DL-p-Chlorophenylalanine methyl ester hydrochloride]
scaled lipid accumulation score [1]: ≤ 0

CCCCCCCC/C=C\CCCCCCCC(=O)OC[C@@H](O)COP(=O)(O)O [1-Oleoyl Lysophosphatidic Acid]
scaled lipid accumulation score [2]: ≤ 0

CCCCCCCC/C=C\CCCCCCCC(=O)OC[C@@H](O)COP(=O)(O)O [1-Oleoyl Lysophosphatidic Acid (sodium salt)]
scaled lipid accumulation score [2]: ≤ 0

CCCCCCCCCCOc1ccc(OCC(=O)Cn2cc(C(=O)OC)c3cc(C(=O)O)ccc32)cc1
scaled lipid accumulation score [2]: ≤ 0

CCCCCCC(Sc1nc(Cl)cc(NCc2ccc(-c3ccccc3)cc2)n1)C(=O)O (stereo unspecified)
scaled lipid accumulation score [2]: ≤ 0

CCCCCC(=O)CCC1C(=O)C=CC1C/C=C\CCCC(=O)O (stereo unspecified) [13,14-dihydro-15-keto Prostaglandin J2]
scaled lipid accumulation score [2]: ≤ 0

CCCCC[C@H](O)/C=C/[C@H]1OC(O)C[C@H](O)[C@@H]1C/C=C\CCCC(=O)O (stereo partly specified) [Thromboxane B2]
scaled lipid accumulation score [2]: ≤ 0

CC(C)CCN1C(=O)N(CCN(C)C)C(=O)C12CCN(Cc1cn(C)c3ccccc13)CC2
scaled lipid accumulation score [1]: 0.692 (active)

C[C@@H]1[C@H](O)[C@@H](C)/C=C/C=C/C=C/C=C/C=C/C=C/C=C/[C@H](O[C@@H]2O[C@H](C)[C@@H](O)[C@H](N)[C@@H]2O)C[C@@H]2O[C@](O)(C[C@@H](O)C[C@@H](O)[C@H](O)CC[C@@H](O)C[C@@H](O)CC(=O)O[C@H]1C)C[C@H](O)[C@H]2C(=O)O [Amphotericin B]
scaled lipid accumulation score: 0.003
scaled lipid accumulation score [3]: 0.002
scaled lipid accumulation score [1]: ≤ 0

C[C@@H]1[C@H](O)[C@@H](C)/C=C/C=C/C=C/C=C/C=C/C=C/C=C/[C@H](O[C@@H]2O[C@H](C)[C@@H](O)[C@H](N)[C@@H]2O)C[C@@H]2O[C@](O)(C[C@@H](O)C[C@@H](O)[C@H](O)CC[C@@H](O)C[C@@H](O)CC(=O)O[C@H]1C)C[C@H](O)[C@H]2C(=O)O [Amphotericin b]
scaled lipid accumulation score [1]: ≤ 0

S=C(Nc1ccccc1)Nc1nccs1 [1-Phenyl-3-(2-thiazolyl)-2-thiourea]
scaled lipid accumulation score [1]: ≤ -0.055

COc1cccc(Nc2c(C(N)=O)cnc3c(C)cc(S(=O)(=O)c4cccc(C(=O)N(C)C)c4)cc23)c1
scaled lipid accumulation score [3]: ≤ 0
scaled lipid accumulation score [1]: ≤ 0

CCCCCC(O)C=CC1C(O)CC(=O)C1CCCCCCC(=O)O [15(R)-Prostaglandin E1]
scaled lipid accumulation score [2]: ≤ 0

CCCCCC(O)C=CC1C(O)CC(=O)C1CCCCCCC(=O)O (stereo unspecified) [8-iso Prostaglandin E1]
scaled lipid accumulation score [2]: ≤ 0

COc1cc(C)c(Sc2cnc(NC(=O)c3ccc(CNC(C)C(C)C)cc3)s2)cc1C(=O)N1CCN(C(C)=O)CC1 (stereo unspecified) [listing 1 of 2 here]
scaled lipid accumulation score [4]: 0.006
scaled lipid accumulation score [5]: ≤ 0
scaled lipid accumulation score [6]: 0.398

COc1cc(C)c(Sc2cnc(NC(=O)c3ccc(CNC(C)C(C)C)cc3)s2)cc1C(=O)N1CCN(C(C)=O)CC1 (stereo unspecified) [listing 2 of 2 here]
scaled lipid accumulation score [1]: 0.891 (active)

COc1cc(C)c(Sc2cnc(NC(=O)c3ccc(CNC(C)C(C)(C)C)cc3)s2)cc1C(=O)N1CCN(C(C)=O)CC1 (stereo unspecified)
scaled lipid accumulation score [4]: ≤ -0.009
scaled lipid accumulation score [5]: ≤ -0.009
scaled lipid accumulation score [6]: 0.095
scaled lipid accumulation score [1]: 0.769

CC(C(O)c1ccc(O)cc1)N1CCC(Cc2ccccc2)CC1 (stereo unspecified) [Ifenprodil hemitartrate]
scaled lipid accumulation score [1]: 0.45

CC(C(O)c1ccc(O)cc1)N1CCC(Cc2ccccc2)CC1 (stereo unspecified) [Ifenprodil tartrate]
scaled lipid accumulation score: 0.252

CC(C(O)c1ccc(O)cc1)N1CCC(Cc2ccccc2)CC1 (stereo unspecified) [Ifenprodil Tartrate]
scaled lipid accumulation score [3]: ≤ 0
scaled lipid accumulation score [1]: 0.077

CC(C(O)c1ccc(O)cc1)N1CCC(Cc2ccccc2)CC1 (stereo unspecified) [Ifenprodil]
scaled lipid accumulation score (library stock concentration: 6.1 mM): 0.223
scaled lipid accumulation score (library stock concentration: 9.6 mM): 0.096

C[C@@H](CN1CCC(Cc2ccccc2)CC1)[C@@H](O)c1ccc(O)cc1 [Ro 25-6981 hydrochloride]
scaled lipid accumulation score [1]: ≤ 0

C[C@@H](CN1CCC(Cc2ccccc2)CC1)[C@@H](O)c1ccc(O)cc1 [Ro 25-6981 maleate]
scaled lipid accumulation score [1]: 0.284

CC(C(O)c1ccc(O)cc1)N1CCC(Cc2ccccc2)CC1.CC(C(O)c1ccc(O)cc1)N1CCC(Cc2ccccc2)CC1.O=C(O)C(O)C(O)C(=O)O (stereo unspecified) [Ifenprodil tartrate]
scaled lipid accumulation score [1]: 1.11 (active)

Nc1nc(=S)c2ncn([C@@H]3O[C@H](CO)[C@@H](O)[C@H]3O)c2[nH]1 [Thioguanosine]
scaled lipid accumulation score: 0.076

CCCCC[C@H](O)/C=C/[C@@H]1[C@H](CCCCCCC(=O)O)[C@@H](O)C[C@H]1O [8-iso Prostaglandin F1.alpha.]
scaled lipid accumulation score [2]: ≤ 0

CCCCC/C=C\C/C=C\C/C=C\CCCCC(=O)O [.gamma.-Linolenic Acid]
scaled lipid accumulation score [2]: 0.011

CCCCC/C=C\C/C=C\C/C=C\CCCCC(=O)O [Gamma-linolenic acid (18:3 n-6)]
scaled lipid accumulation score [2]: 0.024

OCCOCCN1CCN(C(c2ccccc2)c2ccc(Cl)cc2)CC1 (stereo unspecified) [Hydroxyzine dihydrochloride]
scaled lipid accumulation score: 0.453

Cl.Clc1ccc(CCCOCCCN2CCCCC2)cc1
scaled lipid accumulation score [1]: 1.05 (active)

OCCOCCN1CCN(C(c2ccccc2)c2ccc(Cl)cc2)CC1 (stereo unspecified) [Hydroxyzine 2HCl]
scaled lipid accumulation score [3]: 0.1
scaled lipid accumulation score [1]: 0.631

OCCOCCN1CCN(C(c2ccccc2)c2ccc(Cl)cc2)CC1 (stereo unspecified) [Hydroxyzine pamoate]
scaled lipid accumulation score (library stock concentration: 2.6 mM): 0.044
scaled lipid accumulation score [1]: 0.142

OC(CCCN1CCCCC1)(c1ccccc1)c1ccccc1 [Diphenidol hydrochloride]
scaled lipid accumulation score: 0.315

OC(CCCN1CCCCC1)(c1ccccc1)c1ccccc1 [Diphenidol HCl]
scaled lipid accumulation score [3]: ≤ 0
scaled lipid accumulation score [1]: 0.007

CCCCC[C@H](O)/C=C/[C@@H]1[C@@H](C/C=C\CCCC(=O)NCCO)[C@@H](O)C[C@H]1O [Prostaglandin F2.alpha. Ethanolamide]
scaled lipid accumulation score [2]: ≤ 0

Nc1ncnc2c1ncn2[C@@H]1O[C@H](CO)C[C@@H]1O [3'-deoxydenosine]
scaled lipid accumulation score [1]: ≤ 0

CC(C)(C)NCC(O)c1ccc(O)c(CO)c1 (racemic) [Albuterol (+/-)]
scaled lipid accumulation score [1]: 0.068

CO/N=C(\C(=O)N[C@@H]1C(=O)N2C(C(=O)O)=C(CSc3nnnn3C)CS[C@H]12)c1csc(N)n1
scaled lipid accumulation score [1]: ≤ 0

CC(C)=CCCC(C)(OC1OC(COC2OCC(O)C(O)C2O)C(O)C(O)C1O)C1CCC2(C)C1C(O)CC1C3(C)CCC(OC4OC(CO)C(O)C(O)C4O)C(C)(C)C3CCC12C (stereo unspecified) [Gynostemma Extract]
scaled lipid accumulation score [3]: 0.01
scaled lipid accumulation score [1]: ≤ 0

O=C(CCCN1CCC(O)(c2cccc(C(F)(F)F)c2)CC1)c1ccc(F)cc1 [Trifluperidol 2HCl]
scaled lipid accumulation score (library stock concentration: 4.9 mM): 0.327

O=C(CCCN1CCC(O)(c2ccc(Cl)cc2)CC1)c1ccc(F)cc1 [Haloperidol] [listing 1 of 2 here]
scaled lipid accumulation score: 0.589
scaled lipid accumulation score [3]: 0.302
scaled lipid accumulation score [7]: 0.447
scaled lipid accumulation score [1]: 0.787 and 0.814 and 0.297

O=C(CCCN1CCC(O)(c2ccc(Cl)cc2)CC1)c1ccc(F)cc1 [Haloperidol hydrochloride]
scaled lipid accumulation score [1]: 0.78

Cl.O=C(CCCN1CCC(O)(c2cccc(C(F)(F)F)c2)CC1)c1ccc(F)cc1 [Trifluperidol hydrochloride]
scaled lipid accumulation score [1]: 0.88 (active)

NC(=O)C1(N2CCCCC2)CCN(CCCC(=O)c2ccc(F)cc2)CC1
scaled lipid accumulation score [1]: ≤ 0

O=C(CCCN1CCC(O)(c2ccc(Br)cc2)CC1)c1ccc(F)cc1 [Bromperidol]
scaled lipid accumulation score: 0.632
scaled lipid accumulation score (library stock concentration: 4.8 mM): 0.429

O=C(CCCN1CCC(O)(c2ccc(Cl)cc2)CC1)c1ccc(F)cc1 [Haloperidol HCl]
scaled lipid accumulation score [7]: 0.419

O=C(CCCN1CCC(O)(c2ccc(Cl)cc2)CC1)c1ccc(F)cc1 [Haloperidol] [listing 2 of 2 here]
scaled lipid accumulation score [1]: 1.12 (active)

COc1ccc(C2(CNC(=O)c3ccc(NC(=O)c4ccco4)cc3)CCOCC2)cc1
scaled lipid accumulation score [4]: ≤ 0
scaled lipid accumulation score [5]: ≤ 0
scaled lipid accumulation score [6]: ≤ 0
scaled lipid accumulation score [1]: ≤ 0

CCCCC[C@H](O)/C=C/[C@@H]1[C@@H](C/C=C\CCCCO)[C@@H](O)C[C@H]1O [Prostaglandin F2.alpha. Alcohol]
scaled lipid accumulation score [2]: ≤ 0

CCCn1c(=O)c2[nH]c(-c3ccc(S(=O)(=O)O)cc3)nc2n(CCC)c1=O [1,3-Dipropyl-8-p-sulfophenylxanthine]
scaled lipid accumulation score [1]: 0.108

CC1=C(C(=O)OC(C)C)C(c2cccc([N+](=O)[O-])c2)C(C(=O)OC2CN(C(c3ccccc3)c3ccccc3)C2)=C(N)N1 (stereo unspecified) [Azelnidipine]
scaled lipid accumulation score [3]: 0.061
scaled lipid accumulation score [1]: 0.189

O=C(CCC/C=C\C[C@@H]1[C@@H](/C=C/[C@@H](O)CCc2ccccc2)[C@H](O)C[C@@H]1O)NC(CO)CO [17-phenyl trinor Prostaglandin F2.alpha. serinol amide]
scaled lipid accumulation score [2]: 0.062

COc1cc(NC(=O)c2ccccn2)ccc1Cl
scaled lipid accumulation score [3]: ≤ 0
scaled lipid accumulation score [1]: ≤ 0

COc1ccc(NC(=O)c2cc(OCCCN(C)C)nn2Cc2ccccc2)cc1.Cl [CFM 1571 hydrochloride]
scaled lipid accumulation score [1]: 1.11 (active)

COCCOc1nc(-c2ccc(Cl)c(Cl)c2)n(-c2ccc(NC(=O)CCl)cc2)n1 [MI-2 (MALT1 inhibitor)]
scaled lipid accumulation score [3]: 0.584
scaled lipid accumulation score [1]: 0.62

O=C(O)CCC/C=C\CC1C(O)CC(O)C1/C=C/C(O)COc1cccc(Cl)c1 (stereo unspecified) [Cloprostenol]
scaled lipid accumulation score [2]: ≤ -0.021

O=C(O)CCC/C=C\CC1C(O)CC(O)C1/C=C/C(O)COc1cccc(Cl)c1 (stereo unspecified)
scaled lipid accumulation score [1]: ≤ -0.001
